Rows were chosen to be rich in hits. Some 3.9% of all compounds tested hit in one or more screens of this group.
BRCA1 expr act: activators of BRCA1 expression; MCF7-BRCA1-FFLuc reporter, luminescence, 48 h; response scale: scaled: vehicle 0%, 10 µM genistein 100%; Potency, µM (top dose mostly 46.1 µM), for inactives: at the highest dose activation, most hits filed as activators; 380,000 compounds, 1.1% hits; further: nearly all actives have a fitted effect of over 80% in size
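MCF7-BRCA1-FFLuc, 2000 cells/well; 2 h attach, 37 °C/5% CO2; compound 48 h; luciferase substrate 15 min; luminescence end-point. Norm. to genistein 10 microM max activation and DMSO; concentration-response curves fitted.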
VDR inh: vitamin D3 receptor (human) inhibition; Potency, µM, without a hit: max response, negative = inhibition, hits mostly inhibitors; 400,000 compounds, 0.93% hits; P11473; VDR-SRC2-3 peptide fluorescence polarization, 2 h; further: on the % scale 0 is the no-effect control and ±100 the full control effect
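Signal is fluorescence polarization, reporting how far test compounds block the interaction of VDR with the SRC2-3 coregulator peptide after a 2 h room-temperature incubation.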
Tb PFK block: blocks T. brucei phosphofructokinase; O15648; 330,000 compounds, 0.17% hits; T. brucei PFK, ADP-Glo luminescence; Potency, µM (top dose mostly 57.5 µM), for the others: at the top dose activity, negative = inhibition, actives largely listed as inhibitors;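 further: 0% = uninhibited 1x PFK enzyme wells and -100% = no-enzyme wells; nearly all actives have a fitted effect of over 60% in size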
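1.25 nM PFK with 0.5 mM F6P and 0.1 mM ATP in 0.1 M TEA pH 8.0, 5 mM MgCl2, incubated 45 min at room temperature; ADP measured by ADP-Glo luminescence; compounds titrated up to 57 uM.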
PLK1 PBD block: blocks phosphopeptide binding to human PLK1 polo-box domain. P53350. Plk1 PBD binding of FITC phosphopeptide, fluorescence polarization. Potency, µM, without a hit: max response, negative = inhibition, most hits filed as inhibitors. 360,000 compounds, 2.8% hits. AID 720504; further: series mostly up to about 57 µM; on the % scale 0 is the no-effect control and ±100 the full control effect; nearly all actives have a fitted effect of over 65% in size
Target sequence (P53350 whole entry, looked up, the tested form may be a part): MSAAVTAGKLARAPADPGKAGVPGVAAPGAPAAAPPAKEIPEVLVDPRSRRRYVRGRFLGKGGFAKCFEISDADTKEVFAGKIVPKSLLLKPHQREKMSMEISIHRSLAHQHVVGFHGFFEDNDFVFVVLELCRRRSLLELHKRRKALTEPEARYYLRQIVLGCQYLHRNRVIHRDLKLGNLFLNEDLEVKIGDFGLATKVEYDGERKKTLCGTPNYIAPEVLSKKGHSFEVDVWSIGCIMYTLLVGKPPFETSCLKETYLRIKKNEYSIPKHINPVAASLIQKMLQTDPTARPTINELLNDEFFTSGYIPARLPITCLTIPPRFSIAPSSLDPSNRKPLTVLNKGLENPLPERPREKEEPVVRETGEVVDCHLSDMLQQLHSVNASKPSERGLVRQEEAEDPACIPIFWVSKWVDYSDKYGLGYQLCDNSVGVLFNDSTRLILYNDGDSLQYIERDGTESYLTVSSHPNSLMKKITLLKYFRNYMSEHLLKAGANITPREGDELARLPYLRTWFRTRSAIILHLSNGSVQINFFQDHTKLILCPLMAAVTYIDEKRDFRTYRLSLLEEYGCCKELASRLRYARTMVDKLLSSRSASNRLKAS
* hit, by the source's call; ? = inconclusive; · = not tested or not shown; ! = not confirmed by another sample. The call rests on the fitted dose curve; in most records, active means well fitted curve in the direction sought with a large enough effect; inconclusive means small, poorly fitted or top-dose-only effect, or another doubt; inactive means no such curve, though single readings can be large; an effect the other way counts as inactive or inconclusive. Potency means the concentration at half of the fitted maximal effect.

SMILES | BRCA1 expr act | VDR inh | Tb PFK block | PLK1 PBD block
CCc1cccc(C)c1NC(=O)CSc1nc2ccccc2nc1N1CCOCC1 | · | -6% | · | ·
CCOC(=O)C(=CNc1nc(-c2ccccc2)c(C(=O)Nc2ccc(-c3ccccc3)cc2)s1)C(=O)OCC | 2% | -8% | 4% | -13%
COCC(=O)Nc1cc([N+](=O)[O-])ccc1C | 24% | -4% | -5% | 12µM*
Cc1csc2nc(COc3ccccc3NC(=O)c3ccccc3Cl)cc(=O)n12 | -7% | -13% | · | ·
Cc1noc(NS(=O)(=O)c2cccc3c(N(C)C)cccc23)c1C | · | 25µM* | · | ·
Cc1ccc(CN2CCC(NC(=O)c3ccccc3)CC2)cc1 | -9% | -11% | 1% | 30µM*
Cc1ccc(N2CN=C(c3ccccc3)NC2=S)cc1 | 11µM* | 15% | -3% | -6%
CC(=O)Nc1ccc(Sc2ncnc3scc(-c4ccccc4)c23)cc1 | -50% | -18% | -2% | 6.7µM*
Cc1onc(C(=O)Nc2sc3c(c2C#N)CCCC3)c1[N+](=O)[O-] | -35% | ? | 2% | 27µM*
Cc1ccccc1C1=NC(c2ccc(F)cc2F)ON1 (centres undefined) | 22% | 12% | 0% | -2%
Cc1ncoc1C(=O)Nc1ncc([N+](=O)[O-])s1 | -10% | 89µM* | -1% | ?
Cc1nn(-c2ccccn2)c2nc(-c3cccs3)cc(C(=O)NCc3ccco3)c12 | 13% | -14% | -1% | -20%
COc1ccccc1C=C1SC(=S)NC1=O | 32% | -28% | · | 27µM*
COc1ccc(NC(=O)CNC(=O)Cn2cnc3sc4c(c3c2=O)CCCC4)cc1OC | -2% | 8% | 0% | 0%
O=C(CC(=O)Nc1ccc(Cl)cc1Cl)Nc1ccc(Cl)cc1Cl | -30% | -2% | 0% | 30µM*
O=S(=O)(NCCCN1CCOCC1)c1ccc(Cl)s1 | 7% | ? | -2% | 8.4µM*
CCOc1cc(/C=C(\C#N)C(=O)Nc2ccc(S(N)(=O)=O)cc2)ccc1OCCN1CCOCC1 | 6% | 10% | 1% | -10%
CC[C@@H](C)[C@H](NC(=O)OC(C)(C)C)c1nnc(S(=O)(=O)Cc2cc(C)ccc2C)o1 | -72% | 11µM* | 2% | 6µM*
COc1ccc(Nc2ncnc3c2cnn3Cc2ccccc2)cc1OC | -57% | -7% | -9% | -1%
Cc1ccc(C)c(Cn2c(=O)n(Cc3ccccc3)c(=O)c3c(C)c(C)sc32)c1 | · | -6% | · | ·
COc1cccc(C(=O)Nc2cnn(C(C)C)c2)c1 | 3.5µM* | -13% | -7% | 4%
COc1cccc(NC(=O)CCc2nnc3ccc(N4CCN(c5cccc(OC)c5)CC4)nn23)c1 | -8% | ? | 1% | 6µM*
O=C(N/N=C/c1cc([N+](=O)[O-])ccc1O)C1CC1 | -41% | -9% | 0% | 0%
CSc1ccccc1NC(=O)CN(C)Cc1ccc(Br)cc1 | -16% | -21% | 1% | -7%
COc1ccc(CNC(=O)CC(C)S(=O)(=O)c2ccc3c(c2)NC(=O)CO3)cc1 (centres undefined) | 6% | -1% | 1% | 24µM*
SMILES | BRCA1 expr act | VDR inh | Tb PFK block | PLK1 PBD block
CO/N=C(\C(=O)N[C@@H]1C(=O)N2C(C(=O)O)=C(COC(C)=O)CS[C@H]12)c1csc(N)n1 | · | 71µM* | · | ·
CCOC(=O)c1ccccc1O | · | 3% | · | ·
CC1(C)Cc2c(c(-c3ccco3)nc3sc4c(NCCCO)ncnc4c23)CO1 | -38% | -21% | -23% | -16%
CC(C)CN(C(=O)COC(=O)C12CC3CC(CC(C3)C1)C2)c1c(N)n(Cc2ccccc2)c(=O)[nH]c1=O | -57% | 17% | 0% | -2%
CN(C)c1ccc(-c2nc3ccc(Cl)cn3c2Nc2ccc3c(c2)OCCO3)cc1 | 10µM* | -2% | · | ·
FC(F)(F)c1cnc(-c2cnc(-c3cccnc3)nc2)c(Cl)c1 | ? | ? | -4% | 24µM*
CCC1Sc2ccc(S(=O)(=O)N3CCN(c4ccccc4)CC3)cc2NC1=O (centres undefined) | -13% | ? | 1% | 3.4µM*
CCC(CO)Nc1ccn2nc(-c3cccc(Cl)c3)cc2n1 (centres undefined) | ? | · | · | -9%
CSc1nc(=S)cc(C)[nH]1 | -3% | 50µM* | -23% | 15µM*
CC(=O)Oc1cccc(N2C(=O)C3C4C=CC(C4=C(C)C)C3C2=O)c1 (centres undefined) | 34% | ? | 5% | 17µM*
